According to PubChem BioAssay (NCI):
This is part of a sample that, as a whole, favours compounds with a hit. Of some 83,000 tested, about 20% had one in any assay.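 Growth was measured after 48 h exposure to one concentration of compound in 96-well plates. Values under 10 count as active.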 Unmarked numbers belong to inactive results. Calls of active or inactive are those of the source.

Columns and labels:
Test in all cases: NCI-60 one-dose screen, 48 h (100 = growth as untreated, 0 = no growth, -100 = all killed)
Settings in all cases: 10 µM unless noted
[1] = test system: T-47D breast
[2] = test system: MDA-MB-435 melanoma
[3] = test system: MCF7 breast
[4] = test system: HCT-116 colon
[5] = test system: HCC-2998 colon
[6] = test system: KM12 colon
[7] = test system: SW-620 colon
[8] = test system: BT-549 breast

Row | Structure (SMILES) | growth [1] [%] | growth [2] [%] | growth [3] [%] | growth [4] [%] | growth [5] | growth [6] [%] | growth [7] | growth [8] [%]
1 | Cc1cc[n+](CCCC[n+]2ccc(C)cc2)cc1 | 105 | 102 | 96.3 | 100 | 103% | 90.5 |  | 
2 | O=C1C(SCCO)=C(SCCO)C(=O)N1c1ccc(-c2ccccc2)cc1 | 24 | 92.2 | 80.5 | 13.7 | 79.8% | 83.4 | -66.9% (active) | 
3 | CCC1(C(N)=O)CC2C=CC1CC2 (configuration not stated) | 101 | 121 | 98 | 107 | -100% (active) | 117 | 108% | 
4 | COc1ccc(N)c(S)c1 | 89.5 | 106 | 94.4 | 92.5 | 103% | 105 | 93.6% | 
5 | O=[N+]([O-])c1cccc2cc(S(=O)(=O)O)ccc12 | 98.9 | 110 | 97.2 | 97.6 | 100% | 108 | 99.9% | 
6 | CCOC(=O)n1cnc2c(Cl)ncnc21 | 100 |  | 95.2 | 101 | 2.2% (active) | 107 | 108% | 
7 | CC(=S)Nc1ccccc1 | 100 | 99.4 | 95 | 104 | 105% | 106 | 96.8% | 
8 | CC/C(=C(\CC)c1ccc(OCCN(CC)CC)cc1)c1ccc(OCCN(CC)CC)cc1 | 12.3 | 15.4 | 30.1 | 16.7 | 63.2% | 33.5 | 9.59% (active) | 
9 | Oc1ccc(Cl)cc1Sc1cc(Cl)ccc1O | 75.8 |  | 91.3 | 86.9 | 106% | 106 | 103% | 
10 | NN=C(c1ccc(Cl)cc1)c1ccc(Cl)cc1 | 108 | 97.1 | 99.6 | 98.4 | 96% | 92.9 | 101% | 
11 | Cc1cccc(NCS(=O)(=O)O)c1 | 94.1 | 108 | 95.1 | 102 | 96.9% | 112 | 101% | 
12 | O=C(O)c1cccc(S(=O)(=O)c2ccccc2)c1 |  | 94.2 | 90.4 | 109 | 104% | 97.4 | 98.5% | 107
13 | O=C(C[n+]1ccccc1Cl)c1ccc2c(c1)CCCC2 | 79.6 | 92.1 | 95.8 | 80.3 |  | 82.2 | 82.8% | 
